From PubChem BioAssay come the findings set out here.

The nature of assay [1]: sensitizers of A549 cells to miR-34 induction, primary screen, imaging, A549 dox-inducible miR-34, nuclei and caspase counts (AID 1347080). The following applies: A549 miR-34 inducible, Hoechst nuclei count, 48 h.
Assay [2] in a line: survival rescue of mitochondrial mutant cells in low glucose, primary screen, MELAS cybrids, Rieske KO mouse fibroblasts, CellTiter-Glo (AID 1508586;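 active means mean z-score across replicates of 1.96 or higher in either the MELAS or the Rieske mutant cell line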;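 further: z relative to plate mean and SD of compound and empty wells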).
Assay [3] can be described thus: liver-stage malaria parasite growth inhibition, primary screen, cell-based, HepG2, luciferase luminescence, HepG2 viability (AID 624349; in the data active means parasite load remaining mostly below about 12%, no sharp cut-off; inactive means mostly above about 10%;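 further: 100% = mean of DMSO negative control wells on the same plate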). Particulars: P. berghei liver stage in HepG2, luciferase luminescence, concentration not given here; parasite load remaining: stronger effect = lower value; viability: measured here: HepG2 viability without parasites.
The nature of assay [4]: viability rescue of complex I mutant cybrids, primary screen, cell-based, galactose medium, ATP luminescence (AID 1645843;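 active means z-score of at least 1.8 in each of two replicates, scored against plate mean and spread of sample wells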;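 further: positive z means more ATP and so rescue of galactose-driven cybrid death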). Particulars: complex I mutant cybrid cells, 72 h, stronger effect = higher value.
The target in assay [5] is NAD(+) hydrolase SARM1 (Homo sapiens) (UniProt Q6SZW1). Description: SARM1 TIR NADase inhibitors, cell lysate, NAD-Glo luminescence (AID 1508614;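 active means compound whose remaining NAD level is above about 45 nM, limit read from the data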). The following applies: SAM-TIR HEK293T lysate NADase, at 1 µM, stronger effect = higher value.
For assay [6], the target named is Mitogen-activated protein kinase 7 (Homo sapiens) (UniProt Q13164). Description: ERK5 transactivation activators in reporter cells, primary screen, cell-based, HTS (AID 1508626;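 active means luciferase signal above three times the same-plate solvent-only control wells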;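 further: luciferase driven by Gal4-ERK5 fusion binding five Gal4 sites before minimal TATA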). The following applies: HeLa Gal4-ERK5 transactivation, 18 h, at 5 µM, stronger effect = higher value.
Where [7] appears, read: stronger effect = lower value, cell number ratio, induced over uninduced.
Where [8] appears, read: measured here: relative caspase fold change +Dox/-Dox.
Setting [9] is: measured here: total cells with miR-34 induction, stronger effect = lower value.
Setting [10] is: measured here: total cells without miR-34 induction.
The mark [11] stands for this setting: MELAS cybrid survival, CellTiter-Glo 48 h, stronger effect = higher value.
Where [12] appears, read: Rieske KO mouse fibroblast survival, CellTiter-Glo 72 h.

“And” between values parts separate entries of the source, which are not always exact repeats. Equal values may be shown once. The source made the active and inactive calls.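 How the source made its calls, unless noted: active means compounds whose cell count with miR-34 switched on is under 0.7 times the count with it off; inactive means the rest.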

Chain of Mitogen-activated protein kinase 7 (Homo sapiens) (Q13164 whole entry, looked up, the tested form may be a part): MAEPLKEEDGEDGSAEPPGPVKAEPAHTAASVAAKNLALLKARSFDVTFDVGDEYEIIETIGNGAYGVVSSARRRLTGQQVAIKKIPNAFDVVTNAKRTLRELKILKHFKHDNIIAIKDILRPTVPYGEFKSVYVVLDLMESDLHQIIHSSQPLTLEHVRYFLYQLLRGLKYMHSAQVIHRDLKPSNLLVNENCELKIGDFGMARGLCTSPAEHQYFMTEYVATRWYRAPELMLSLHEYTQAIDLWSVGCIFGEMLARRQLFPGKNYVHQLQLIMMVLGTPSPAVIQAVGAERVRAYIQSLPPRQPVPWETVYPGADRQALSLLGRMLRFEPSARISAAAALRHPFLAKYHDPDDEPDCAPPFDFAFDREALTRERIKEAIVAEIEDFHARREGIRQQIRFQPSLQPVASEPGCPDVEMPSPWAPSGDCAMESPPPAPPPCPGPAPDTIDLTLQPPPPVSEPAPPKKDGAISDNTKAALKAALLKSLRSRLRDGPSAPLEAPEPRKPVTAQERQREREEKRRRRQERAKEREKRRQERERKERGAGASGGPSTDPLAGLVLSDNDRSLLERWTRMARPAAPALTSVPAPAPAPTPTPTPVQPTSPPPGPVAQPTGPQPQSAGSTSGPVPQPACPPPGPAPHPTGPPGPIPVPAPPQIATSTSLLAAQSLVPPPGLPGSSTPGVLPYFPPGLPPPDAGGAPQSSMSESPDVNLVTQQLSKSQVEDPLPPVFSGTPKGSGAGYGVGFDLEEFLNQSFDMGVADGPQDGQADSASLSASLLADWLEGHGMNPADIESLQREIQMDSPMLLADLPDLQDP
Chain of NAD(+) hydrolase SARM1 (Homo sapiens) (Q6SZW1 whole entry, looked up, the tested form may be a part): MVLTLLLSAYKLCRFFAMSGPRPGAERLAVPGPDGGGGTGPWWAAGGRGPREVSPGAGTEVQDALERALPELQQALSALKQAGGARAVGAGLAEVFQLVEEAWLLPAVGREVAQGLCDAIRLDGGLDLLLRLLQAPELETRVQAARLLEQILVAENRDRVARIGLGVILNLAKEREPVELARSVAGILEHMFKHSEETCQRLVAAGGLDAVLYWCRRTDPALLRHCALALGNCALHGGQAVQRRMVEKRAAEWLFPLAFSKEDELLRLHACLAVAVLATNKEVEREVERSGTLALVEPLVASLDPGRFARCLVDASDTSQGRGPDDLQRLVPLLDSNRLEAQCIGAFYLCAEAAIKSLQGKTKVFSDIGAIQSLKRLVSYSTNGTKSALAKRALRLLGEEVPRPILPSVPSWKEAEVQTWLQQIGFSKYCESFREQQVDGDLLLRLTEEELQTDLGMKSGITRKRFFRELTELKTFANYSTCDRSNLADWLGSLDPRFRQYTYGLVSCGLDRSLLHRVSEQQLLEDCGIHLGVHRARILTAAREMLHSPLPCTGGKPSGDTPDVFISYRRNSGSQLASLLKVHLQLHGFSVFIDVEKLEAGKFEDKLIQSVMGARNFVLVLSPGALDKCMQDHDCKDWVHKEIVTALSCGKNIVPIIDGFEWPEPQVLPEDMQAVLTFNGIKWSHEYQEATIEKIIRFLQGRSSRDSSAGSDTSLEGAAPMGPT

`CC1CC[C@H]2C(C)C(=O)O[C@@H]3O[C@@]4(C)CC[C@@H]1[C@]32OO4` (stereo not given in full): the fold change in assay [1] (setting [7]) was 0.916 (inactive); in assay [1] (setting [8]), 0.744. Moreover, the cell count worked out at 6910 in assay [1] (setting [9]) and 7540 in assay [1] (setting [10]). Further, the z-score is -0.427 (inactive) in assay [2] (setting [11]) and 0.217 in assay [2] (setting [12]).

On to `C#C[C@@]1(O)C=C[C@H]2[C@@H]3CCC4=CC(=O)CC[C@@H]4[C@@H]3CC[C@@]21CC`, for which the values for the fold change in assay [1] (setting [7]) and in assay [1] (setting [8]) were 0.87 (inactive) and 1.21, respectively. Further, the values for the cell count in assay [1] (setting [9]) and in assay [1] (setting [10]) were 7070 and 8120, respectively. Moreover, the z-score is -0.518 (inactive) in assay [2] (setting [11]) and 0.382 in assay [2] (setting [12]).

In the case of `N#CC(OC1OC(COC2OC(CO)C(O)C(O)C2O)C(O)C(O)C1O)c1ccccc1` (stereo not given), the fold change in assay [1] (stronger effect = lower value) was 0.82 (inactive); in assay [1] (setting [8]), 1. In addition, the figures for the cell count in assay [1] (setting [9]) and in assay [1] (setting [10]) were 6790 and 8280, respectively. The z-score in assay [2] (setting [11]) was -0.2 (inactive); in assay [2] (setting [12]) it was -0.452.

As to `CC=C(C)C(=O)NC(c1ccccc1)C(O)C(=O)OC1C[C@@]2(O)C(OC(=O)c3ccccc3)[C@@H]3[C@]4(OC(C)=O)COC4CC(O)[C@@]3(C)C(=O)C(OC(C)=O)C(=C1C)C2(C)C` (stereo not given in full), the fold change in assay [1] (setting [7]) was 1.27 (inactive); in assay [1] (setting [8]), 0.457. Moreover, the values for the cell count in assay [1] (setting [9]) and in assay [1] (setting [10]) were 1460 and 1150, respectively. Besides, the z-score in assay [2] (setting [11]) was 1.29 (inactive); in assay [2] (setting [12]) it was 0.0967.

Regarding `C=C1N[C@@H](Cc2ccc3[nH]cc(CCN(C)C)c3c2)CO1`, the parasite load remaining in assay [3] was 49.1% (inactive). In assay [3], the viability – broadly, a read-out of living cells in per cent, often relative to untreated cells – was 107%. In addition, the values for the fold change in assay [1] (stronger effect = lower value) and in assay [1] (setting [8]) were 0.795 (inactive) and 1.08, respectively. Besides, the figures for the cell count in assay [1] (setting [9]) and in assay [1] (setting [10]) were 9100 and 11400, respectively. The z-score in assay [2] (setting [11]) was 0.499 (inactive); in assay [2] (setting [12]), 0.377; in assay [4], 0.28 (inactive).

For the compound `CN1C2CCC1CC(=O)C2`, the fold change was 0.86 (inactive) in assay [1] (setting [7]) and 0.54 in assay [1] (setting [8]). Further, the cell count in assay [1] (setting [9]) came out at 8780; in assay [1] (setting [10]) it was 10200. Moreover, the results for the z-score in assay [2] (setting [11]), in assay [2] (setting [12]) and in assay [4] were 0.543 (inactive), -0.508 and 0.545 (inactive), respectively.

For `C1CCN(C2CCNCC2)CC1`, the fold change in assay [1] (setting [7]) was 0.919 (inactive); in assay [1] (setting [8]), 0.5. Also, the cell count in assay [1] (setting [9]) was determined as 8270; in assay [1] (setting [10]), 9000. Also, the results for the z-score in assay [2] (setting [11]), in assay [2] (setting [12]) and in assay [4] were -1.03 (inactive), 0.0453 and 0.44 (inactive), respectively.

As to `Clc1ccc(C(Cn2ccnc2)OCc2ccc(Sc3ccccc3)cc2)c(Cl)c1` (stereo not given), the fold change in assay [1] (setting [7]) is 0.851 (inactive); in assay [1] (setting [8]), 0.891. The cell count turned out to be 6850 in assay [1] (setting [9]) and 8050 in assay [1] (setting [10]). For the same compound, the z-score in assay [2] (setting [11]) was -0.265 (inactive); in assay [2] (setting [12]), 0.16.

In the case of `CCCC(=O)OCC[N+](C)(C)C`, in assay [3], the parasite load remaining was 42.8% (inactive). In addition, in assay [3], the viability was 107%. Also, the fold change is 0.934 (inactive) in assay [1] (stronger effect = lower value) and 0.999 in assay [1] (setting [8]). For the same compound, the cell count is 10000 in assay [1] (setting [9]) and 10700 in assay [1] (setting [10]). The figures for the z-score in assay [2] (setting [11]), in assay [2] (setting [12]) and in assay [4] were 0.357 (inactive), 0.101 and 0.43 (inactive), respectively.

In the case of `CCC1C=CC=CCC(C)C(O)[C@@](C)(O)C(=O)C(C)[C@@H](O)C(C)C(=O)C(C)C(O)C(C)C=CC(=O)OC2C(C)[C@]3(CCC(C)C(CC(C)O)O3)OC(CC1)[C@H]2C` (stereo not given in full), the results for the fold change in assay [1] (setting [7]) and in assay [1] (setting [8]) were 1.1 (inactive) and 0.572, respectively. Also, the cell count in assay [1] (setting [9]) is 3070; in assay [1] (setting [10]), 2800. Further, the z-score is -0.13 (inactive) in assay [2] (setting [11]) and -0.402 in assay [2] (setting [12]).

With `CN1CCCCC1Cn1cc(C(=O)c2cc([N+](=O)[O-])ccc2I)c2ccccc21` (stereo not given), the fold change in assay [1] (stronger effect = lower value) was 0.887 (inactive) and 1.03 (inactive); in assay [1] (setting [8]) it was 0.479 and 0.87. The cell count in assay [1] (setting [9]) is 5220 and 6710; in assay [1] (setting [10]) it was 5890 and 6500. Moreover, the z-score is 0.0965 (inactive) in assay [2] (setting [11]) and -0.371 in assay [2] (setting [12]).

`CN1CCN(c2nc3ccccc3nc2Cl)CC1`: the fold change in assay [1] (setting [7]) is 0.946 (inactive); in assay [1] (setting [8]) it was 0.445. In addition, the cell count in assay [1] (setting [9]) was 7800; in assay [1] (setting [10]) it was 8250. Also, the z-score in assay [2] (setting [11]) is -0.222 (inactive); in assay [2] (setting [12]) it was -0.11.

Regarding `O=c1cccc2n1CC1CNCC2C1` (stereo not given), the fold change in assay [1] (stronger effect = lower value) is 0.908 (inactive); in assay [1] (setting [8]), 1.17. In addition, the cell count in assay [1] (setting [9]) worked out at 7650; in assay [1] (setting [10]), 8430. Also, the results for the z-score in assay [2] (setting [11]) and in assay [2] (setting [12]) were -0.233 (inactive) and -0.215, respectively.

With `CC(C)(c1ccccc1)c1ccc(O)cc1`, the fold change in assay [1] (stronger effect = lower value) was 0.897 (inactive); in assay [1] (setting [8]), 0.637. The values for the cell count in assay [1] (setting [9]) and in assay [1] (setting [10]) were 8850 and 9870, respectively. Also, the values for the z-score in assay [2] (setting [11]), in assay [2] (setting [12]) and in assay [4] were 0.409 (inactive), -0.32 and 0.62 (inactive), respectively.

With `NCCc1ccc(S(N)(=O)=O)cc1`, the fold change in assay [1] (stronger effect = lower value) is 0.884 (inactive); in assay [1] (setting [8]), 0.315. In addition, the cell count in assay [1] (setting [9]) came to 9210; in assay [1] (setting [10]) it was 10400. Besides, the z-score was -0.0994 (inactive) in assay [2] (setting [11]), 0.0645 in assay [2] (setting [12]) and 0.495 (inactive) in assay [4].

Regarding `CCCCC(C#N)(Cn1cncn1)c1ccc(Cl)cc1` (stereo not given), in assay [3], the parasite load remaining is 18.9% (inactive). The viability in assay [3] was determined as 67.5%. In addition, the values for the fold change in assay [1] (stronger effect = lower value) and in assay [1] (setting [8]) were 0.938 (inactive) and 1.46, respectively. Further, the cell count came to 9220 in assay [1] (setting [9]) and 9830 in assay [1] (setting [10]). In addition, the z-score was 0.49 (inactive) in assay [2] (setting [11]), -0.243 in assay [2] (setting [12]) and 0.815 (inactive) in assay [4].

`O=C1C[C@@H]2OCC=C3CN4CC[C@]56c7ccccc7N1[C@H]5[C@H]2[C@H]3C[C@H]46`: in assay [3], the parasite load remaining was 96.5% (inactive). Further, the viability in assay [3] was 226%. Further, the fold change is 0.929 (inactive) in assay [1] (stronger effect = lower value) and 1.24 in assay [1] (setting [8]). In addition, the figures for the cell count in assay [1] (setting [9]) and in assay [1] (setting [10]) were 10000 and 10800, respectively. In addition, the z-score in assay [2] (setting [11]) is 0.997 (inactive); in assay [2] (setting [12]), 0.445; in assay [4], 0.365 (inactive). Also, the remaining NAD in assay [5] was 10 nM (inactive). In addition, the luciferase signal in assay [6] was 48 AU (inactive).

Regarding `NC(CC(=O)N1CCn2c(nnc2C(F)(F)F)C1)Cc1cc(F)c(F)cc1F` (stereo not given), the values for the fold change in assay [1] (setting [7]) and in assay [1] (setting [8]) were 0.922 (inactive) and 0.671, respectively. For the same compound, the results for the cell count in assay [1] (setting [9]) and in assay [1] (setting [10]) were 9670 and 10500, respectively. The z-score was -0.323 (inactive) in assay [2] (setting [11]) and 0.499 in assay [2] (setting [12]).

As to `Cc1ccc(C(C)Nc2ncnc3sccc23)cn1` (stereo not given), the fold change in assay [1] (setting [7]) was 0.921 (inactive); in assay [1] (setting [8]) it was 1.09. Moreover, the results for the cell count in assay [1] (setting [9]) and in assay [1] (setting [10]) were 5250 and 5700, respectively. Moreover, the results for the z-score in assay [2] (setting [11]), in assay [2] (setting [12]) and in assay [4] were -0.723 (inactive), -0.439 and -0.4 (inactive), respectively.

Regarding `C=CC(C)(C)c1cc2cc3c(cc2oc1=O)OC(C(C)(C)O)C3` (stereo not given), the fold change in assay [1] (setting [7]) was 0.846 (inactive); in assay [1] (setting [8]) it was 0.587. Besides, the results for the cell count in assay [1] (setting [9]) and in assay [1] (setting [10]) were 5210 and 6170, respectively. The z-score in assay [2] (setting [11]) is -1.27 (inactive); in assay [2] (setting [12]), 0.752; in assay [4], -2.66 (inactive).
